# In PubChem BioAssay (EPA / NIEHS):
# Results filed as inconclusive are left out. Active and inactive are the calls of the source. Rule for the calls: active = hit-call score of the fitted dose curve at least 0.9, where 1 is the maximum; inconclusive = response in the unintended direction; inactive = score below 0.9.
# Assay: Tanguay_ZF_120hpf_YSE_legacy: (Legacy) Oregon State University Tanguay Lab 120 Hour Post-fertilization zebrafish Assay for Yolk Sac Edema (AID 2283634);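 for AC50: actives raise the incidence of yolk sac edema above the DMSO baseline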
# Description: Tanguay_ZF_120hpf_legacy is a whole embryo, multiplexed endpoint assay using zebrafish larvae exposed for 120 hours post fertilization on a 96-well plate.Tanguay_ZF_120hpf_YSE_legacy is one of one assay component(s) measured or calculated from the Tanguay_ZF_120hpf_legacy assay. It is designed to make measurements of zebrafish development as detected with brightfield microscopy of developing zebrafish embryos.Data from the assay component Tanguay_ZF_120hpf_YSE_legacy was analyzed into 1 assay endpoints. This assay endpoint, Tanguay_ZF_120hpf_YSE_legacy, was analyzed in the positive analysis fitting direction relative to DMSO as the negative control and baseline of activity. Using a type of morphology reporter, gain-of-signal activity can be used to understand changes in developmentals as they relate to the whole embryo. To generalize the intended target to other relatable targets, this assay endpoint is annotated to the zebrafish development intended target family, where the subfamily is extra-embryonic membrane development.
# Zebrafish husbandry: Tropical 5D wild-type adult zebrafish were housed in at an approximate density of 1000 per 100 gallon tank at the Sinnhuber Aquatic Research Laboratory, Oregon State University, Corvallis, OR. Each tank was kept at standard laboratory conditions of 28C on a 14-h light/10-h dark photoperiod in fish water consisting of reverse osmosis water supplemented with a commercially available salt (Instant Ocean). Spawning funnels were placed into the tanks the night prior, and embryos were collected and staged. To increase bioavailability, the chorion was enzymatically removed using pronase (63.6mg/ml, >/= 3.5U/mg, Sigma-Aldrich: P5147) at 4 hours post fertilization (hpf) using a custom automated dechorionator.Chemical exposures: Six hpf dechorionated embryos were placed 1 embryo per well in a 96-well plate prefilled with 90 ul of EM using automated embryo placement systems (AEPS). Ten microliters of each row of dilution plate 2 was added to 2 exposure plates. The final DMSO concentration used was 0.64% (vol/vol). Thirty-two embryos were also exposed to 5uM trimethyltin chloride (positive control). Plates were sealed to prevent evaporation and foil covered to reduce light exposure and kept in a 28C incubator. Embryos were statically exposed until 120 hpf. At 24 hpf, embryos were assessed for photomotor response using a custom photomotor response analysis tool (PRAT) and for developmental toxicity endpoints (MO24: mortality at 24 hpf, DP: developmental progression, SM: spontaneous movement, and NC: notochord distortion). At 120 hpf, locomotor activity was measured using Viewpoint Zebralab and assessed for 18 endpoints. Zebrafish acquisition and analysis program (ZAAP), a custom program designed to inventory, acquire, and manage zebrafish data, was used to collect developmental endpoints as either present or absent (i.e., binary responses were recorded). If mortality occurred for an embryo (at either 24 or 120 hpf), the non-mortality endpoints were not measured.
SMILES,outcome,AC50
O=C(NS(=O)(=O)/C=C/c1ccccc1)c1ccc(F)cc1Cl,inactive,–
CCOc1cccc(-n2cc(C(=O)N3CCN(c4cc(C(=O)O)c5ccccc5c4)CC3)nc2-c2ccc(C)cc2)c1,inactive,–
CCOC(=O)CC(CC(=O)OCC)(OC(C)=O)C(=O)OCC,inactive,–
Cn1cnc([N+](=O)[O-])c1Sc1ncnc2nc[nH]c12,inactive,–
O=C1OC(=O)C2C3C=CC(C3)C12 (stereo not given),inactive,–
Cn1c(=O)c2c(ncn2C)n(C)c1=O,inactive,–
Cc1ccc(O)cc1,inactive,–
CNCc1ccc(NC(=O)c2c[nH]c3c2C(=O)CCC3)cc1,inactive,–
CNS(=O)(=O)c1cc(C(=O)N2CCC(CCN3C4CCC3CC(n3c(C)nc5ccccc53)C4)(c3cccc(F)c3)CC2)c(Cl)cc1F (stereo not given),inactive,–
Cc1ccc(S(=O)(=O)O)cc1C,inactive,–
CCN(C(=O)c1cc(C)cc(OC[C@H](C)Nc2ccncc2)c1)C(C)C,inactive,–
O=C(O)c1cc(N=Nc2ccc(S(=O)(=O)Nc3ccccn3)cc2)ccc1O,inactive,–
CCOC(=O)COc1ccc2c(c1)CC(NCC(O)c1cccc(Cl)c1)CC2 (stereo not given),inactive,–
COC(=O)CC(=O)OC,inactive,–
COc1ccc(-n2nc(C(F)F)cc2-c2ccc(S(C)=O)cc2)cc1 (stereo not given),–,24.8 µM (active)
O=c1n(CC2CO2)c(=O)n(CC2CO2)c(=O)n1CC1CO1 (stereo not given),inactive,–
CC(C)=CCC/C(C)=C/CO,inactive,–
CCCCCCc1ccc(O)cc1O,inactive,–
Fc1ccccc1[C@@H](F)COC1CCC(Nc2ncnc3[nH]ncc23)CC1 (stereo not given in full),–,23.9 µM (active)
COCCOCCOCCOC,inactive,–

SMILES,outcome,AC50
CC[C@H](C)C(=O)O[C@H]1C[C@@H](C)C=C2C=C[C@H](C)[C@H](CC[C@@H]3C[C@@H](O)CC(=O)O3)[C@H]21,inactive,–
CC(C)CC(C)(O)C#CC(C)(O)CC(C)C (stereo not given),inactive,–
Nc1nc2ncc(CNc3ccc(C(=O)N[C@@H](CCC(=O)O)C(=O)O)cc3)nc2c(=O)[nH]1,inactive,–
O=c1[nH]c2ccc(S(=O)CCN3CCC(Cc4ccc(F)cc4)CC3)cc2o1 (stereo not given),inactive,–
Cc1[nH]cnc1C[C@H]1CCc2c(C)c3ccccc3n2C1=O,inactive,–
CN(C)c1ccc(N=NS(=O)(=O)O)cc1,inactive,–
CCCCC(CC)COC(=O)c1ccc(C(=O)OCC(CC)CCCC)cc1 (stereo not given),inactive,–
COc1ccc2sc(C(=O)Nc3nnn[nH]3)c(OC(C)C)c2c1,inactive,–
CCn1nc(Cc2ccccc2)cc1C1CCN(C[C@H]2C[C@H](N(C)[C@@H](C(=O)O)C(C)C)C[C@@H]2c2cccc(F)c2)CC1,inactive,–
CCCC(=O)OCC,inactive,–
CC(C)=CCC/C(C)=C\CO,inactive,–
C[C@](N)(Cc1ccc(O)c(O)c1)C(=O)O,inactive,–
Cn1c(=O)cc(Oc2ccc(F)cc2F)c2cnc(NCC(C)(C)O)nc21,–,15.7 µM (active)
O=C(O)c1cccc(N(Cc2cccnc2)c2ccc(OC(F)F)c(OC(F)F)c2)c1,inactive,–
Nc1cccc(N)c1,inactive,–
C1N2CN3CN1CN(C2)C3,inactive,–
CC(C)=CCCC(C)=CC=O,inactive,–
CCCN(C1CCN(C(=O)C2CCNCC2)CC1)[C@@H]1CCc2ccc(OC)cc2C1,inactive,–
CC[C@H]1CC[C@H](NCc2cc3c(cc2OC)[C@H]2C[C@H]2C(=O)N3C)[C@H](c2ccccc2)N1,inactive,–
Nc1ccc(Nc2ccccc2)cc1,–,27.5 µM (active)
